In PubChem BioAssay (NCI):
About 79,000 compounds went through this panel and 15% of them were active in at least one assay; those are over-represented in the sample as a whole. Active and inactive are the calls of the source. Rule as the data show it: active = growth inhibition above about 70%; inactive = the rest.

Tests used:
[1] = NCI Yeast Anticancer Drug Screen. Data for the rad52 strain (AID 147);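 also: 0% = growth of vehicle-treated control cultures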; conditions: S. cerevisiae rad52 mutant growth inhibition, hits give high values
Method in brief: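 Compounds are applied to a genetically defined yeast strain lacking normal DNA damage repair, and inhibition of growth is expressed relative to cultures given vehicle only.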

[2] = NCI Yeast Anticancer Drug Screen. Data for the wt1 strain (AID 149);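 also: 0% = growth of vehicle-treated wt1 cultures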; conditions: S. cerevisiae wt1 strain (SPY 50644) growth inhibition, hits give high values
Method in brief: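 Readout: yeast growth inhibition, normalised to vehicle controls, in the wt1 strain exposed to test compounds.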

[3] = NCI Yeast Anticancer Drug Screen. Data for the rad50EPP+ strain (AID 151);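 also: 0% = growth of vehicle-treated control cultures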; conditions: S. cerevisiae rad50 mutant strain, hits give high values
Method in brief: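 Compounds were applied to the rad50EPP+ yeast strain, which bears a defined DNA repair alteration, and growth inhibition was determined relative to vehicle-treated cultures.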

[4] = NCI Yeast Anticancer Drug Screen. Data for the mgt1 strain (AID 153); conditions: S. cerevisiae mgt1 mutant growth inhibition, hits give high values
Method in brief: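 Strain: mgt1 yeast, one of a set carrying defined DNA damage repair or cell cycle control alterations. Compound-treated growth compared with vehicle.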

[5] = NCI Yeast Anticancer Drug Screen. Data for the rad50 strain (AID 155);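 also: 0% = growth of vehicle-only cultures of the same strain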; conditions: S. cerevisiae rad50 strain growth inhibition, hits give high values
Method in brief: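 Compounds were tested on a yeast strain with an engineered DNA damage repair alteration; the reported value is growth inhibition normalised to vehicle treatment.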

[6] = NCI Yeast Anticancer Drug Screen. Data for the mec2-1 strain (AID 157); conditions: S. cerevisiae mec2-1 strain, hits give high values
Method in brief: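 Strain: mec2-1 (DNA repair/cell cycle alteration). Compound exposure, then growth measured; inhibition expressed relative to vehicle.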

[7] = NCI Yeast Anticancer Drug Screen. Data for the rad14 strain (AID 159);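 also: 0% = growth of vehicle-treated control cultures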; conditions: S. cerevisiae rad14 strain growth inhibition, hits give high values
Method in brief: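 Compound-treated yeast with a defined DNA-repair lesion; growth inhibition normalised to vehicle-treated cultures.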

[8] = NCI Yeast Anticancer Drug Screen. Data for the sgs1 mgt1 strain (AID 161);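 also: 0% = growth of cultures given vehicle only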; conditions: S. cerevisiae sgs1 mgt1 strain, hits give high values
Method in brief: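 Inhibition of yeast growth, normalised to vehicle-treated controls, is reported for a strain bearing genetic alterations in DNA damage repair.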

[9] = NCI Yeast Anticancer Drug Screen. Data for the CLN2oe strain (AID 163);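 also: 0% = growth of vehicle-only control cultures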; conditions: S. cerevisiae CLN2oe strain, hits give high values
Method in brief: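 Growth of a genetically modified yeast strain is measured after compound exposure and compared with cultures given vehicle alone.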

[10] = NCI Yeast Anticancer Drug Screen. Data for the cln2 rad14 strain (AID 165);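 also: 0% = growth equal to vehicle treated cultures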; conditions: S. cerevisiae cln2 rad14 strain, hits give high values
Method in brief: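 Compounds are applied to the cln2 rad14 yeast strain, and growth is then compared with that of vehicle-treated cultures to give inhibition.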

[11] = NCI Yeast Anticancer Drug Screen. Data for the bub3 strain (AID 167); conditions: S. cerevisiae bub3 mutant strain, hits give high values
Method in brief: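 Growth of a checkpoint-deficient yeast mutant is measured after compound exposure. Values represent inhibition relative to vehicle.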

[12] = NCI Yeast Anticancer Drug Screen. Data for the wt2 strain (AID 169);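 also: 0% = growth of vehicle-treated yeast cultures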; conditions: S. cerevisiae wt2 strain growth inhibition, hits give high values
Method in brief: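 This strain belongs to a panel of yeast strains with defined genetic alterations in DNA damage repair or cell cycle control. Compounds are applied, and growth inhibition is measured against vehicle-treated cultures.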

[13] = NCI Yeast Anticancer Drug Screen. Data for the mlh1 strain (AID 171);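 also: 0% = growth of vehicle-treated control cultures of the same strain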; conditions: S. cerevisiae mlh1 strain growth inhibition, hits give high values
Method in brief: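 Growth of the mutant yeast strain after compound exposure, expressed as inhibition relative to vehicle-only controls.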

[14] = NCI Yeast Anticancer Drug Screen. Data for the sgs1 strain (AID 173);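 also: 0% = growth of vehicle-only control cultures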; conditions: S. cerevisiae sgs1 mutant, hits give high values
Method in brief: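 Growth of a yeast strain bearing a defined genetic alteration is measured after compound treatment. Inhibition is expressed relative to vehicle-only controls.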

[15] = NCI Yeast Anticancer Drug Screen. Data for the mlh1 rad18 strain (AID 175); conditions: S. cerevisiae mlh1 rad18 strain growth inhibition, hits give high values
Method in brief: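 Read-out is yeast growth inhibition, calculated against vehicle-only controls. The compound was applied to a strain engineered with DNA damage repair alterations.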

[16] = NCI Yeast Anticancer Drug Screen. Data for the rad18 strain (AID 177); conditions: S. cerevisiae rad18 mutant growth inhibition, hits give high values
Method in brief: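 Growth of the mutant yeast strain after compound exposure, normalised to vehicle-only cultures.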

[17] = at 5.0 µM (retest, dose inferred, filed as 0.5)
[18] = at 50.0 µM (retest, dose inferred, filed as 5.0)

Measured: growth inhibition

COC(=O)C1(C)CCc2c(ccc3ccccc23)C1=O (stereo not drawn)
active: [11]; [18] 78% | [11]; at 50.0 µM 81% | [11]; at 100.0 µM 75% | [12]; at 100.0 µM 80%
inactive: [1]; at 1.2 µM -1% | [1]; at 3.7 µM 4% | [1]; at 11.0 µM 12% | [1]; at 33.0 µM 4% | [1]; at 100.0 µM 44% | [2]; at 1.2 µM 0% | [2]; at 3.7 µM -2% | [2]; at 11.0 µM -3% | [2]; at 33.0 µM -2% | [2]; at 100.0 µM -13% | [3]; at 1.2 µM -1% | [3]; at 3.7 µM 13% | [3]; at 11.0 µM 28% | [3]; at 33.0 µM 23% | [3]; at 100.0 µM 49% | [4]; at 1.2 µM -1% | [4]; at 3.7 µM 0% | [4]; at 11.0 µM -1% | [4]; at 33.0 µM -2% | [4]; at 100.0 µM 30% | [5]; at 1.2 µM -1% | [5]; at 3.7 µM 6% | [5]; [17] -13% | [5]; at 11.0 µM 13% | [5]; at 33.0 µM -87% | [5]; [18] 29% | [5]; at 50.0 µM 39.9% | [5]; at 100.0 µM 42% | [6]; at 1.2 µM 1% | [6]; at 3.7 µM -1% | [6]; [17] -14% | [6]; at 11.0 µM -2% | [6]; at 33.0 µM 0% | [6]; [18] -17% | [6]; at 50.0 µM 27.1% | [6]; at 100.0 µM 13% | [7]; at 1.2 µM -1% | [7]; at 3.7 µM 4% | [7]; at 11.0 µM 12% | [7]; at 33.0 µM 14% | [7]; at 100.0 µM 19% | [8]; [17] -5% | [8]; [18] 47% | [8]; at 50.0 µM 64.3% | [9]; at 1.2 µM -4% | [9]; at 3.7 µM 4% | [9]; at 11.0 µM 6% | [9]; at 33.0 µM 11% | [9]; at 100.0 µM 15% | [10]; [17] -10% | [10]; [18] 12% | [10]; at 50.0 µM 1.75% | [11]; at 1.2 µM 37% | [11]; at 3.7 µM 49% | [11]; [17] 40% | [11]; at 11.0 µM 57% | [11]; at 33.0 µM 65% | [12]; at 1.2 µM -5% | [12]; at 3.7 µM -2% | [12]; at 11.0 µM 9% | [12]; at 33.0 µM -5% | [13]; at 1.2 µM -2% | [13]; at 3.7 µM 2% | [13]; at 11.0 µM 7% | [13]; at 33.0 µM 5% | [13]; at 100.0 µM 32% | [14]; at 1.2 µM -14% | [14]; at 3.7 µM 3% | [14]; at 11.0 µM 16% | [14]; at 33.0 µM 34% | [14]; at 100.0 µM 67% | [15]; [17] -11% | [15]; [18] 57% | [15]; at 50.0 µM 26.5% | [16]; at 1.2 µM -5% | [16]; at 3.7 µM 6% | [16]; at 11.0 µM 10% | [16]; at 33.0 µM 7% | [16]; at 100.0 µM 53%

COC(=O)CC1(O)C(/C=C/c2ccccc2)C(C(=O)OC)C(=O)C(C(=O)OC)C1C(=O)OC (stereo not drawn)
active: [11]; at 50.0 µM 74.2%
inactive: [1]; at 1.2 µM 0% | [1]; at 3.7 µM 0% | [1]; at 11.0 µM 1% | [1]; at 33.0 µM 2% | [1]; at 100.0 µM 13% | [2]; at 1.2 µM 1% | [2]; at 3.7 µM 1% | [2]; at 11.0 µM 1% | [2]; at 33.0 µM -1% | [2]; at 100.0 µM -1% | [3]; at 1.2 µM -7% | [3]; at 3.7 µM -6% | [3]; at 11.0 µM -7% | [3]; at 33.0 µM -6% | [3]; at 100.0 µM -16% | [4]; at 1.2 µM -2% | [4]; at 3.7 µM -3% | [4]; at 11.0 µM -3% | [4]; at 33.0 µM 13% | [4]; at 100.0 µM 43% | [5]; at 1.2 µM -1% | [5]; at 3.7 µM -1% | [5]; [17] -3% | [5]; at 11.0 µM 2% | [5]; at 33.0 µM 1% | [5]; [18] 6% | [5]; at 50.0 µM 38.9% | [5]; at 100.0 µM 4% | [6]; at 1.2 µM -3% | [6]; at 3.7 µM -1% | [6]; [17] 1% | [6]; at 11.0 µM -4% | [6]; at 33.0 µM -2% | [6]; [18] 20% | [6]; at 50.0 µM 50% | [6]; at 100.0 µM 12% | [7]; at 1.2 µM -4% | [7]; at 3.7 µM -1% | [7]; at 11.0 µM 0% | [7]; at 33.0 µM 0% | [7]; at 100.0 µM 2% | [8]; [17] -1% | [8]; [18] 23% | [8]; at 50.0 µM 48% | [9]; at 1.2 µM -2% | [9]; at 3.7 µM 1% | [9]; at 11.0 µM -2% | [9]; at 33.0 µM -7% | [9]; at 100.0 µM 39% | [10]; [17] -18% | [10]; [18] 44% | [10]; at 50.0 µM -0.7% | [11]; at 1.2 µM -4% | [11]; at 3.7 µM -5% | [11]; [17] -2% | [11]; at 11.0 µM -2% | [11]; at 33.0 µM -4% | [11]; [18] 6% | [11]; at 100.0 µM -5%
